Bioassay records: PubChem, National Center for Advancing Translational Sciences (NCATS)
PINK1 expr mod: changes PINK1 expression; PINK1 immunofluorescence, high-content cytometry, 24 h; Potency, µM (top dose mostly 76.6 µM), for the others: at the highest dose activation (PINK1 increase), most hits filed as activators; actives 0.2% (n = 410,000); active = well fitted activation curve with a large enough effect; inconclusive = small, poorly fitted or top-dose-only effect; cell line not stated here; note: potency is the fitted concentration of half-maximal effect; % of control where 0% means no effect; nearly all actives have a fitted effect of over 65% in size
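Measures PINK1 amount and localization on or inside mitochondria by immunofluorescence. Stable cells get compounds at 5 concentrations for 24 hours before fixation and staining; CCCP controls included.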
Menin-MLL TR inh: menin-MLL binding inhibition, Texas Red mutant peptide. Menin + Texas Red MLL mutant peptide, fluorescence polarization. actives 0.23% (n = 270,000). O00255. Potency, µM (highest dose often 61.6 µM), inactives show at the top dose FP activity change, negative = inhibition, most hits filed as inhibitors; active = well fitted inhibition curve with a large enough effect in the polarisation, with a control signal flat, not every such curve was filed as active; inconclusive = small, poorly fitted or top-dose-only effect, or effect the other way, or a change in a side signal; inactive = no such curve, though single readings can be large or run the other way; the % refers to the polarisation; note: potency is the fitted concentration of half-maximal effect; % of control where 0% means no effect
Target sequence (O00255 whole entry, looked up): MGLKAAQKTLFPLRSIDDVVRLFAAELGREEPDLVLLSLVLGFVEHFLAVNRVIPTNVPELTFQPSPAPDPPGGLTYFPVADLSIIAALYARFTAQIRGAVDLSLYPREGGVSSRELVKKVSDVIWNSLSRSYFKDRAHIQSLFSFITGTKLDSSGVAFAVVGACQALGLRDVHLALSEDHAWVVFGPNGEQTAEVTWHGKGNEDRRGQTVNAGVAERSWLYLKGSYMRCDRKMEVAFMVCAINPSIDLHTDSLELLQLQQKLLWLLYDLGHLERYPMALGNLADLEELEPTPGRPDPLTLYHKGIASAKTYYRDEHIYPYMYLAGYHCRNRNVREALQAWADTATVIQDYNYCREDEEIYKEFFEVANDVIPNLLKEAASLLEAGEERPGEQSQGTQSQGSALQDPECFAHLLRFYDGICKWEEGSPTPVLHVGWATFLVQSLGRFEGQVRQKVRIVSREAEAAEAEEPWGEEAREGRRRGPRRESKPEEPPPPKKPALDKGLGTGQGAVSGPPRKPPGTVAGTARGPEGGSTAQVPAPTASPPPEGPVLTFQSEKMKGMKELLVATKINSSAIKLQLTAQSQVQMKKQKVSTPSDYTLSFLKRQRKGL
MLL CXXC-DNA inh: MLL CXXC-DNA interaction inhibition | actives 0.037% (n = 290,000) | MLL-CXXC / FITC-HOXA9 DNA fluorescence polarization | Potency, µM (titrated, usually from 115 µM), inactives show at the top dose activity change, negative = inhibition, actives largely listed as inhibitors | Q03164; active = well fitted inhibition curve with a large enough effect in the polarisation, with a control signal flat, not every such curve was filed as active; inconclusive = small, poorly fitted or top-dose-only effect, or effect the other way, or a change in a side signal; inactive = no such curve, though single readings can be large or run the other way; the % refers to the polarisation; note: potency is the fitted concentration of half-maximal effect
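Fluorescence polarization: 7 uM MLL-CXXC (stock) preincubated 5 min with compounds, then 50 nM fluorescein-HOX-A9 DNA (stock) added; 30 min ambient. Buffer 50 mM Tris-HCl pH 7.5, 50 mM NaCl, 1 mM DTT, 0.05% BSA.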
Menin-MLL FL inh: displaces fluorescein MLL peptide from human menin. Fluorescence polarization, fluorescein-MLL peptide displacement from menin. FP activity change, % at 61.4 µM. 290,000 tested, under 10 active. AID 1766; active = well fitted curve in the direction sought with a large enough effect in the polarisation, not every such curve was filed as active; inconclusive = small, poorly fitted or top-dose-only effect, or effect the other way, or a change in a side signal; inactive = no such curve, though single readings can be large or run the other way; the % refers to the polarisation; note: % of control where 0% means no effect
ClpP mod: qHTS Assay for Activators of ClpP; ATP-dependent Clp protease proteolytic subunit (Bacillus subtilis (strain 168)), P80244; purified B. subtilis ClpP, FRET peptide cleavage, 20 min; Potency, µM (highest dose often 57.5 µM), for the others: at the highest dose activity change, negative = active; actives 1.9% (n = 340,000); AID 651965, 2013; active = well fitted falling curve with a large enough effect; inconclusive = small, poorly fitted or top-dose-only effect; inactive = no such curve, though single readings can be large or run the other way; note: potency is the fitted concentration of half-maximal effect; the source files actives as falling curves though it sought activators and does not explain the sign; nearly all actives have a fitted effect of over 65% in size
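Buffer: 100 mM Tris/HCl pH8, 100 mM KCl, 0.05% low protease BSA, 2.5% glycerol, 0.01% Tween-20. ClpP 10 microg/mL final; 20 min RT; delta FRET normalized to ADEP and DMSO controls.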
Epigenetic derep: regulators of epigenetic silencing causing reporter derepression in mouse cells | Potency, µM (top dose mostly 53.9 µM), without a hit: at the highest dose GFP activation, hits mostly activators | AID 1865 | actives 0.2% (n = 280,000) | murine LDR cells, GFP reporter derepression, 30 h; active = well fitted activation curve with a large enough effect; inconclusive = small, poorly fitted or top-dose-only effect; note: potency is the fitted concentration of half-maximal effect; % of control where 0% means no effect; nearly all actives have a fitted effect of over 60% in size
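GFP-positive cell count by laser-scanning cytometry (objects 20–120 um) after 30 h, 37 C compound exposure of murine LDR cells; reporter is CMV-GFP integrated at a silenced locus, inducible by HDAC or DNMT inhibitors.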
* = called active by the depositor; ? = inconclusive; nt = not tested or not shown; [ ] = dose if it differs, or a comment. The list is not random: actives were taken first. Their share in the collection is about 1.9%.

SMILES	PINK1 expr mod	Menin-MLL TR inh	MLL CXXC-DNA inh	Menin-MLL FL inh	ClpP mod	Epigenetic derep
COc1ccc(-c2sc3ccc(OC)cc3c2-c2ccc(OCCN3CCOCC3)cc2)cc1	1%	nt	nt	nt	16µM*	nt
CCN(CC)c1nn2c(=O)c(C(=O)NCCc3cccc(C)c3)cnc2s1	0%	nt	nt	nt	11µM*	0%
Cc1cc2cc(C)c(NCCNC(=O)c3ccccc3)nc2cc1C	1%	-19%	-3%	-2	-24%	-1%
N#Cc1nc(-c2ccc(OCc3ccc(Cl)cc3)cc2)oc1N1CCCCC1	1%	nt	nt	nt	4%	nt
COC(=O)c1ccc2c(=O)[nH]c(CN3c4ccccc4CC3C)nc2c1 (stereo unspecified)	2%	?	7%	-1	-14%	-1%
CCOC(=O)c1cc(-c2ccc(OC(F)F)cc2)nc2nc(SC)[nH]c(=O)c12	9%	-16%	8%	4	nt	-1%
COc1ccc(-c2ccc(-c3nnn(CC(=O)N4CCOCC4)n3)cc2)cc1	-1%	-16%	-7%	2	16µM*	6%
O=C(c1ccc(F)cc1)N1CCCCC(Sc2nnnn2-c2ccccc2)C1=O (stereo unspecified)	1%	nt	6%	-1	28µM*	0%
COCCN1CCN(c2cc(-c3ccccc3)nc3cc(-c4cccc(F)c4)nn23)CC1	-1%	22%	2%	2	25µM*	-2%
COc1ccc(NS(=O)(=O)c2ccc(S(=O)(=O)N3CCOCC3)cc2)cc1	0%	4%	-6%	0	16µM*	1%
S=C(c1cn(CCOc2cccc3ccccc23)c2ccccc12)N1CCCC1	28µM*	-3%	11%	12	-1%	-1%
Cc1nnc(SCc2cccc(Oc3ccccc3)c2)n1N	1%	10%	14%	2	3.2µM*	-3%
O=C1CC[C@@H](CN(Cc2cccnc2)C2CCN(c3ccc(NC(=O)c4cnccn4)cc3)CC2)N1	1%	nt	nt	nt	nt	nt
Cc1cc2n(n1)C(c1ccc(N(C)C)cc1)Nc1ccccc1-2 (stereo unspecified)	-2%[38.3 µM]	?	1%	4	-27%	2%
O=c1[nH]c2cc(Cl)c(O)cc2o1	nt	14%	nt	2	nt	nt
NS(=O)(=O)c1cccc(NC(=O)c2ccccc2NS(=O)(=O)c2ccc(F)cc2)c1	1%	?	-10%	-7	nt	nt
CCCn1c(=O)[nH]c(=O)c2c1nc(-c1ccccc1OC(F)F)n2CCOC	-3%	-1%	-7%	4	25µM*	-2%
c1coc(CNc2nc(N3CCCCC3)nc3ccccc23)c1	2%	-16%	30%	4	22µM*	0%
COc1ccc(C(=O)COC(=O)c2ccc(Cl)nc2)cc1OC	1%	nt	nt	nt	22µM*	nt
COc1cccc(CNC(=O)c2cc(-c3ccc(Cl)s3)nc3ccccc23)c1	1%	nt	nt	nt	3.2µM*	-1%
CCOC(=O)c1c(NC(=O)Cn2nnc(-c3ccc(Cl)cc3)n2)sc(C)c1C	12%	0%	-6%	2	25µM*	-1%
COc1ccc(OC)c(/C=N/NC(=O)CCN2CCN(C(c3ccccc3)c3ccccc3)CC2)c1	0%	0%	20%	3	28µM*	0%
COc1ccc(C(c2nnnn2C2CCCC2)N2CCC(C)CC2)c(OC)c1 (stereo unspecified)	?	3%	1%	-3	18µM*	0%
COc1ccc(N2C(=O)[C@@H]3C[C@H]2CN3Cc2ccc3nccnc3c2)cc1Cl	0%	nt	nt	nt	nt	nt
CC/C(=N/Nc1ccccc1)c1cnnc(-c2ccccc2)n1	?	12%	-3%	2	-2%	-1%
CCOc1ccc2[nH]c3c(N4CCC5(CC4)OCCO5)ncnc3c2c1	5%	nt	-6%	3	32µM*	2%
CC(C)c1nc(NCc2ccccc2)c(C#N)c2c1CCCC2	10%	?	3%	-4	8.9µM*	-1%
c1ccc(-c2cc3ccccc3[nH]2)cc1	7%	-2%	-1%	0	5%	nt
